The values that follow come from PubChem BioAssay (EPA / NIEHS).

The AC50 is the midpoint of the concentration-response curve, whichever way the signal moves.

Records with an inconclusive call do not appear. Activity calls are given as the source filed them. Rule for the calls: active = hit-call score of the fitted dose curve at least 0.9, where 1 is the maximum; inconclusive = response in the unintended direction; inactive = score below 0.9.

Sequence of human Norepinephrine Transporter (NET), SLC6A2 (gene 6530) (P23975 whole entry, looked up): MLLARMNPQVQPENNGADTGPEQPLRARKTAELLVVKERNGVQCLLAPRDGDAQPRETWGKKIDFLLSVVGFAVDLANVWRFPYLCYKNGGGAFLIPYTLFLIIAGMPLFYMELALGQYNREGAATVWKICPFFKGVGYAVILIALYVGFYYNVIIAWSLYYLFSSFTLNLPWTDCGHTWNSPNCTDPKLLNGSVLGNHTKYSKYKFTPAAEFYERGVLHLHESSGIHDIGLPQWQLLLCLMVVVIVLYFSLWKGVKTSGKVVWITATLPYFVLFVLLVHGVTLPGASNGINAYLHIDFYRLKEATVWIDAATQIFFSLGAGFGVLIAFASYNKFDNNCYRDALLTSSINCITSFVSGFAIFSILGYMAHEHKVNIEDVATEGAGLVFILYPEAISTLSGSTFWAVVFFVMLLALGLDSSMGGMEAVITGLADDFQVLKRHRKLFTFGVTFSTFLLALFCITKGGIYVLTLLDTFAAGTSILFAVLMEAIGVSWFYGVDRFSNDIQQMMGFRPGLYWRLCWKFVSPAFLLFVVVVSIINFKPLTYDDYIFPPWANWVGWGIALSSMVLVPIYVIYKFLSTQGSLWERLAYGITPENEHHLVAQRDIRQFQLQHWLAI

In one assay the target is rat Serotonin Transporter (SERT), Slc6a4 (gene 25553) (UniProt P31652). Nature of the assay: NVS_TR_rSERT: NovaScreen (NVS) Transporter Assay for rat Serotonin Transporter (SERT) (AID 2283375). The method in brief: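 Using rat forebrain membrane SERT, test chemicals compete with a radioligand for 1 hour, and bound counts are taken by filter-based scintillation. Screening starts at 25 uM in duplicate, followed by concentration series for actives.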
Sequence of rat Serotonin Transporter (SERT), Slc6a4 (gene 25553) (P31652 whole entry, looked up): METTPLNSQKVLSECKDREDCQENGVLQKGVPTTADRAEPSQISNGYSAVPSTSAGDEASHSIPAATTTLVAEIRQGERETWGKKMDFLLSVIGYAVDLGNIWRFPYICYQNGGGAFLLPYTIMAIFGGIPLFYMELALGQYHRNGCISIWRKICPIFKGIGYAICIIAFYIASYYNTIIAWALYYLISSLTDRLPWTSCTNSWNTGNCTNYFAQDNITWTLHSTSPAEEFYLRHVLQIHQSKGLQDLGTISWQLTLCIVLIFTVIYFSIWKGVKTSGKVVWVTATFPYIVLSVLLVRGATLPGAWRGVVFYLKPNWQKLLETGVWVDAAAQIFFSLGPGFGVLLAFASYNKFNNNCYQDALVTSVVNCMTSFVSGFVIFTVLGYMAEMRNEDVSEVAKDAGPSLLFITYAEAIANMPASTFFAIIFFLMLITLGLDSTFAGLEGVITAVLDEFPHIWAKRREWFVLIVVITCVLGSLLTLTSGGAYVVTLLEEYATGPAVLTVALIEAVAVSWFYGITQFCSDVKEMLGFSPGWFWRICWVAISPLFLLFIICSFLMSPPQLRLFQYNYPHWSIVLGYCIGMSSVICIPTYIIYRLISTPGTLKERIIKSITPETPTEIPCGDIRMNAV
Consider `Cc1ccc(S(=O)(=O)NC(=O)NN2CCCCCC2)cc1`, for which the result was inactive.
As for `CCCCCCCCCC`, the call was inactive.
Consider `CCCOc1ccc(S(=O)(=O)N2CCN(CC)CC2)cc1-c1nc2c(CC)n(Cc3ccccn3)nc2c(=O)[nH]1`, for which the call was inactive.
With `O=S(=O)(O)c1ccc(N=Nc2c(O)ccc3cc(S(=O)(=O)O)ccc23)cc1`, the result was inactive.
As to `CCCCCCCCN(C)C`, the AC50 is 12.5 µM (active).

A further assay has as its target human Norepinephrine Transporter (NET), SLC6A2 (gene 6530) (UniProt P23975). Kind of assay: NVS_TR_hNET: NovaScreen (NVS) Transporter Assay for human Norepinephrine Transporter (NET) (AID 2283377).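 For AC50: displacement of radioligand from human NET seen as loss of scintillation signal.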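 Note: cell-free membrane protein extracted from CHO cells expressing human NET.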 The method in brief: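 CHO cell extracts expressing the transporter; tritiated or iodinated tracer displaced competitively; filtration plus scintillation readout at 1 h. Single-point duplicates at 25 uM, concentration series for follow-up; activity = signal drop relative to DMSO.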
Consider `CNC(C)=O`, for which the result was inactive.
With `c1ccc(C(O[C@@H]2CCCN(CCc3ccc4c(c3)OCO4)C2)c2ccccc2)cc1`, the AC50 is 4.2 µM (active).
Regarding `c1ccc2cc3ccccc3cc2c1`, the AC50 is 6.95 µM (active).
